{"source": "PubChem BioAssay AID2284109", "about": "(EPA ToxCast)", "note": "Active and inactive are the calls of the source. How the source made its calls: active means hit-call score of the fitted dose curve at least 0.9, where 1 is the maximum; inactive means score below 0.9."}
{"biological_target": "human p38beta (SAPK2) CMGC Kinase, MAPK11 (gene 5600) (UniProt Q15759)", "sequence (Q15759 whole entry, looked up)": "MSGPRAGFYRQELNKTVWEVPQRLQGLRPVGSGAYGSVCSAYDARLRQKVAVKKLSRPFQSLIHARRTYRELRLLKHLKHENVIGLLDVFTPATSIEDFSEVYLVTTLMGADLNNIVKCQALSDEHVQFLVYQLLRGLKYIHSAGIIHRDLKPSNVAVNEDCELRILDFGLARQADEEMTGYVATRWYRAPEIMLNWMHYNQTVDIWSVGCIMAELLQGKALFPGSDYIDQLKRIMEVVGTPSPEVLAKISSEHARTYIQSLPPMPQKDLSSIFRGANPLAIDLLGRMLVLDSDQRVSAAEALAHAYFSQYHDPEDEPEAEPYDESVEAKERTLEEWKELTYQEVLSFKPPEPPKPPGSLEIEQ", "assay": "ERF_KP_ENZ_hMAPK11: Eurofins (ERF) Enzymatic Radiometric [10 uM ATP] KinaseProfiler LeadHunter Assay for human p38beta (SAPK2) CMGC Kinase", "method": "ERF_KP_ENZ_hMAPK11 is a biochemical, single-readout assay that uses extracted gene-proteins in a cell-free assay. Measurements were taken 0.66 hour after chemical dosing in a 96-well plate. See SAPK2 (p38beta) Human CMGC Kinase Enzymatic Radiometric Assay [10 uM ATP], KinaseProfiler.ERF_KP_ENZ_hMAPK11 is an assay component calculated from the ERF_KP_ENZ_hMAPK11 assay. It is designed to measure enzyme activity using a type of enzyme reporter as detected by scintillation counting with radiometry technology.Data from the assay component ERF_KP_ENZ_hMAPK11 was analyzed at the assay endpoint, ERF_KP_ENZ_hMAPK11, in the positive analysis fitting direction relative to DMSO as the negative control and baseline of activity. Using a type of enzyme reporter, loss-of-signal activity can be used to understand changes in enzymatic activity as they relate to gene MAPK11. To generalize the intended target to other relatable targets, this assay endpoint is annotated to the kinase intended target family, where the subfamily is serine/threonine kinase.\nSAPK2b (h) is incubated with 25 mM Tris pH 7.5, 0.02 mM EGTA, 0.33 mg/mL myelin basic protein, 10 mM MgAcetate and [gamma-33P]-ATP (specific activity and concentration as required). The reaction is initiated by the addition of the Mg/ATP mix. […]"}
{"compound": "O=C(/C=C/c1ccc(O)cc1)CC(=O)/C=C/c1ccc(O)cc1", "AC50": "0.293 nM (active)"}
